Sampled rows, rich in hits. Any-hit rate of the full collection: about 2.6%.
EBV LMP1 NFkB: reduces LMP1-driven NF-kappaB luciferase signal; AID 504558; LMP1-induced NF-kappaB luciferase reporter cells, luminescence; inhibition, % at 12.5 µM; hit rate 0.69% among 350,000; in the data active = inhibition above about 41%; inconclusive = no clear call, values can overlap the other calls
EWS-Fli block: blocks EWS/Fli oncoprotein-driven transcription. inhibition, % at 12.6 µM. hit rate 0.67% among 350,000. A673 NR0B1-luciferase reporter, viability-normalised;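 active = mean inhibition of at least 50% after viability correction, with every replicate also passing that limit; inconclusive = mean reaches 50% but only one of two replicates passes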;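 also: firefly luciferase signal divided by Alamar Blue viability fluorescence both relative to DMSO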
TROY signal inh: blocks TROY-dependent signaling in reporter cells. Q293 LMP1-TROYcd NF-kB luciferase reporter, 4 h. inhibition, % at 10 µM. hit rate 0.98% among 360,000;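 active = compounds whose plate-normalised and pattern-corrected inhibition of the luciferase reporter signal at the single screening dose is 50% or more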
TWEAK-Fn14 inh: blocks TWEAK-Fn14 interaction in a reporter cell assay; TWEAK-stimulated Fn14 reporter cells, luciferase luminescence, 8 h; inhibition, % at 10 µM; hit rate 2% among 360,000; AID 1159606; in the data active = inhibition above about 50%
LGR2 inh: Drosophila LGR2 receptor signaling inhibition; HEK293 LGR2, CRE-luciferase, bursicon-stimulated, 4 h; inhibition, % at 9.99 µM; hit rate 0.35% among 380,000;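 active = drop in luminescence signal, shown as inhibition above about 50% in the replicate tests, limit read from the data, passing the limit was not always enough; inconclusive = probably only some replicates passing the limit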;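 also: agonist challenge used bursicon conditioned medium at about half maximal strength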
Each line names hits and unclear results; the compound was inactive in the other large screens.

Cc1ccc(-c2nnc(N3CCN(c4ccccn4)CC3)c3ccccc23)cc1	TROY signal inh 54 (no result: EWS-Fli block, LGR2 inh)
O=[N+]([O-])c1ccc(O)c(-c2cc(C(F)(F)F)nc(-c3ccccc3)n2)c1	TWEAK-Fn14 inh 75
c1ccc(-c2nnc(-c3ccccn3)nn2)nc1	none
COc1ccc2cc(C(N)=O)c(=Nc3ccc(C)cc3)oc2c1	TWEAK-Fn14 inh 67
CC(=O)n1cc(N(C(=O)CCl)c2ccc([N+](=O)[O-])cc2)c2ccccc21	EWS-Fli block 56
O=C(NCCNC(=O)c1cc(OCC(F)(F)F)ccc1OCC(F)(F)F)Nc1cccc(C(F)(F)F)c1	none (no result: EWS-Fli block, LGR2 inh)
COc1ccc(OCCCN2CCC(C(O)(c3ccccc3)c3ccccc3)CC2)cc1	none (no result: EBV LMP1 NFkB, TROY signal inh, TWEAK-Fn14 inh)
COCCn1c(SCC(=O)Nc2ccc3c(c2)OCCO3)nc2c(c1=O)SC(C)C2 (configuration not stated)	none
CCCN(C)C[C@H]1Oc2ncc(C#CC3CC3)cc2C(=O)N([C@H](C)CO)C[C@H]1C	none (no result: EBV LMP1 NFkB, TROY signal inh, TWEAK-Fn14 inh)
Cc1cc(COc2ccccc2O)on1	TWEAK-Fn14 inh 86 (no result: EWS-Fli block, TROY signal inh)
COc1ccccc1N1CCN(C(=S)Nc2cccc(C)c2)CC1	TROY signal inh 61, TWEAK-Fn14 inh 63
COCC(=O)N(C)C[C@H]1Oc2cc(C3=CCCC3)ccc2S(=O)(=O)N([C@@H](C)CO)C[C@@H]1C	none (no result: EBV LMP1 NFkB, TROY signal inh, TWEAK-Fn14 inh)
O=C(Nc1nccs1)c1cc2c(s1)CCCCC2	EBV LMP1 NFkB 52.1, TROY signal inh 78.3, TWEAK-Fn14 inh 99.8 (no result: EWS-Fli block, LGR2 inh)
O=C(Nc1sc2c(c1C(=O)O)CCCC2)c1ccc(F)cc1	none
O=C(O)CCCNS(=O)(=O)c1ccccc1	TWEAK-Fn14 inh 62.5 (no result: EWS-Fli block, LGR2 inh)
O=C(Nc1ccc(Cl)c(Cl)c1)Nc1nccs1	EBV LMP1 NFkB 66
Cn1nnnc1SCc1cn2cccnc2n1	TWEAK-Fn14 inh 87 (no result: EWS-Fli block, TROY signal inh, LGR2 inh)
C[C@@H]1CN([C@H](C)CO)C(=O)c2cc(C#Cc3cccnc3)cnc2O[C@H]1CN(C)Cc1ccccc1	none (no result: EBV LMP1 NFkB, TROY signal inh, TWEAK-Fn14 inh)
Cc1ccc(S(=O)(=O)N[C@@H]2C=C[C@H](CC(=O)NC3CCCCC3)O[C@H]2CO)cc1	none (no result: EBV LMP1 NFkB, TROY signal inh, TWEAK-Fn14 inh)
C[C@@H]1CN([C@@H](C)CO)S(=O)(=O)c2ccc(-c3ccccc3)cc2O[C@H]1CN(C)C(=O)Cc1ccccc1	none (no result: EBV LMP1 NFkB, TROY signal inh, TWEAK-Fn14 inh)
Cc1c(C)n(CC(O)CN2CCN(C)CC2)c2ccccc12 (configuration not stated)	EBV LMP1 NFkB 60
COc1cccc(CN2CCCCN3[C@H](C2)[C@@H](c2ccc(C#Cc4cccnc4)cc2)[C@@H]3CO)c1	none (no result: EBV LMP1 NFkB, TROY signal inh, TWEAK-Fn14 inh)
CS(=O)(=O)c1ccc(NC(=O)C2CC(=O)N(c3ccc4c(c3)OCCO4)C2)cc1 (configuration not stated)	none
O=C(OCCN1C(=O)c2ccccc2C1=O)c1cc(S(=O)(=O)N2CCOCC2)ccc1Cl	none (no result: EWS-Fli block)
Cc1ccc(S(=O)(=O)C=CS(=O)(=O)c2ccc(C)cc2)cc1	none
FC(F)Sc1ccc(NC(=S)NC(c2ccccc2)c2ccccc2)cc1	TROY signal inh 52, TWEAK-Fn14 inh 54
CCCCC(=NCCc1c(C)[nH]c2ccc(OC)cc12)C1=C(O)CC(c2ccccc2)CC1=O (configuration not stated)	EWS-Fli block 55
CN1C(=O)c2cc(NC(=O)Cc3ccccc3)ccc2OC[C@@H]2O[C@H](CC(=O)O)CC[C@H]21	none (no result: EBV LMP1 NFkB, TROY signal inh, TWEAK-Fn14 inh)
CCC(=O)N1CCc2cc(Br)cc(S(=O)(=O)NCCCN(C)Cc3ccccc3)c21	none
Nc1[nH]n(-c2ccccc2)c(=O)c1N=Nc1ccc2c(c1)OCCO2	TROY signal inh 51, TWEAK-Fn14 inh 68
CCN(CC)Cc1c(O)ccc2occ(C(=O)c3ccc(OC)cc3)c12	none (no result: EWS-Fli block, LGR2 inh)
Cc1cc2oc(=O)cc(-c3cc4ccccc4o3)c2cc1O	none
NC(=O)c1ccsc1NC(=O)CN1CCN(S(=O)(=O)c2ccccc2C(F)(F)F)CC1	TROY signal inh 50
Cn1c(SCC(=O)N/N=C/c2cc([N+](=O)[O-])ccc2O)nnc1-c1ccccc1	none
Oc1ccc(O)c(-c2cnns2)c1	TWEAK-Fn14 inh 57 (no result: EWS-Fli block)
CN(C)c1ccc(N/C=C/C(=O)c2ccccc2)cc1	TWEAK-Fn14 inh 95 (no result: EWS-Fli block, LGR2 inh)
O=[N+]([O-])c1ccc(Sc2nnnn2-c2ccccc2)c(Cl)c1	none (no result: EWS-Fli block)
CCCN1CCC(=NNc2ccc(S(=O)(=O)N(CC)CC)cc2[N+](=O)[O-])CC1	EWS-Fli block 61

From PubChem BioAssay
